According to PubChem BioAssay (EPA / NIEHS):
Calls of active or inactive are those of the source. The calls were made as follows: active = hit-call score of the fitted dose curve at least 0.9, where 1 is the maximum; inactive = score below 0.9.

These compounds were tested on Vascular cell adhesion molecule 1 (VCAM1), VCAM1 (gene 7412) (assay: BSK_LPS_VCAM1: BioMAP Diversity Plus: LPS Assay for Vascular cell adhesion molecule 1 (VCAM1) Biomarker Activity (AID 2283086)). Conditions: primary human HUVEC with PBMC; actives raise or lower the signal.
Protocol: BSK_LPS is a cell-based, multiplexed-readout assay that uses umbilical vein endothelium and peripheral blood mononuclear cells, a human vascular primary cell co-culture, with measurements taken at 24 hours after chemical dosing in a 96-well plate.BSK_LPS_VCAM1 is an assay component measured in the BSK_LPS assay. It measures VCAM-1 antibody related to regulation of gene expression using ELISA technology.Data from the assay component BSK_LPS_VCAM1 was analyzed into 1 assay endpoint. This assay endpoint, BSK_LPS_VCAM1, was analyzed with bidirectional fitting relative to DMSO as the negative control and baseline of activity. Using a type of binding reporter, gain or loss-of-signal activity can be used to understand changes in the signaling as they relate to the gene VCAM1. Furthermore, this assay endpoint can be referred to as a primary readout, because this assay has produced multiple assay endpoints where this one serves a signaling function. To generalize the intended target to other relatable targets, this assay endpoint is annotated to the cell adhesion molecules intended target family, where the subfamily is Immunoglobulin CAM.
The levels of cell surface (or secreted, indicated by the prefix "s") biomarker endpoints were measured by ELISA. Overt cytotoxicity to cells in confluent adherent cultures (all systems other than the BT system) was assessed by measuring total protein levels using sulforhodamine B (SRB) staining in parallel cultures at the time of biomarker measurements, indicated as SRB endpoints. For proliferation assays for adherent cell types, individual cell types are cultured at sub-confluence and relative cell numbers quantified by SRB staining at time points optimized for each system (48 h: 3C and CASM3C systems; 72 h: BT and HDF3CGF systems; 96 h: SAg system). SRB was performed by staining cells with 0.1% SRB after fixation with 10% TCA and reading wells at 560 nm.Viability and proliferation of PBMC (T cells) was quantified by Alamar Blue reduction for the SAg and BT systems. For PBMC viability (referred to as PBMC Cytotoxicity within the assay endpoint names), cells were plated (75,000/well in a 96-well plate) and then chemical samples added for 1 h before addition of activators, SEB and TSST-1 (20 ng/mL final concentration each). Cells were incubated for 90 h. Then, Alamar Blue (20 uL/well) (Invitrogen, Cat DAL1100) was added for 6 h, and the plates were read with a fluorescence microplate reader at 546/580 nm (excitation/emission). For PBMC proliferation, cells were plated and activated as above but incubated for only 16 h prior to addition of Alamar Blue. Plates were read after 6 h.

Structure (SMILES) | outcome | AC50
O=C(Oc1ccccc1)c1cccc(C(=O)Oc2ccccc2)c1 | inactive | –
Cc1ccc(C(C)(C)C)c(O)c1 | inactive | –
CCCCC(CC)COP(=O)(OCC(CC)CCCC)OCC(CC)CCCC (stereo not given) | inactive | –
CC(COCC(C)OC(=O)c1ccccc1)OC(=O)c1ccccc1 (stereo not given) | inactive | –
O=C(O)c1[nH]n(-c2ccc(S(=O)(=O)O)cc2)c(=O)c1N=Nc1ccc(S(=O)(=O)O)cc1 | inactive | –
CS(=O)(=O)c1ccc([C@@H](C[C@H]2CCC(=O)C2)C(=O)Nc2cnccn2)cc1Cl | inactive | –
C=CCCCCCCCCCCCC | inactive | –
Cc1cc(SC2=C(O)C[C@@](CCc3ccc(N)cc3)(C(C)C)OC2=O)c(C(C)(C)C)cc1CO | inactive | –
CO[C@@H]1COCC[C@@H]1N[C@@H]1CC[C@@](C(=O)N2CCc3ncc(C(F)(F)F)cc3C2)(C(C)C)C1 | inactive | –
O=C(N[C@@H](c1ccccc1)[C@@H]1CCCCN1)c1cccc(C(F)(F)F)c1Cl | – | 20 µM (active)
CCCCCCC(CCCCCCCCCCC(=O)OCC(COC(C)=O)OC(C)=O)OC(C)=O (stereo not given) | inactive | –
C#CC(O)C(CC)CCCC (stereo not given) | inactive | –
NC=O | inactive | –
COC(=O)[C@H]1[C@H]2C[C@@H]3c4[nH]c5cc(OC)ccc5c4CCN3C[C@H]2C[C@@H](OC(=O)c2cc(OC)c(OC)c(OC)c2)[C@@H]1OC | – | 12 µM (active)
CC(=O)O[C@]1(C(C)=O)CC[C@H]2[C@@H]3C=C(Cl)C4=CC(=O)[C@@H]5C[C@@H]5[C@]4(C)[C@H]3CC[C@@]21C | inactive | –
COC(=O)CCCC(=O)OC | inactive | –
O=C1OC(c2ccc(O)cc2)(c2ccc(O)cc2)c2ccccc21 | – | 30.7 µM (active)
Nc1nc(Cl)nc2c1ncn2[C@H]1C[C@H](O)[C@@H](CO)O1 | inactive | –
O=[Si]=O | inactive | –
CCc1cc(C2=C(C(=O)O)N(c3ccccc3C(F)(F)F)S(=O)(=O)c3ccccc32)cc2c1OCO2 | inactive | –

Structure (SMILES) | outcome | AC50
CCC(C)N(C)C(=O)c1cc2ccccc2c(-c2ccccc2Cl)n1 (stereo not given) | inactive | –
CN(C)CCCN(C)CCCN(C)C | inactive | –
CC(C)c1cccc(C(C)C)c1 | inactive | –
CC(C)COC(=O)CCCCC(=O)OCC(C)C | inactive | –
CCCCc1nc2cccnc2n1Cc1ccc(-c2ccccc2-c2nnn[nH]2)cc1 | inactive | –
Cc1occc(=O)c1O | inactive | –
CN(C)C(=O)NC1(c2ccccc2)CCN(CCC[C@]2(c3ccc(Cl)c(Cl)c3)CCCN(C(=O)c3ccccc3)C2)CC1 | – | 6.96 µM (active)
CC(C)(O)c1ccc(CNC(=O)c2cccnc2Oc2ccc(F)cc2)cc1 | inactive | –
O=C1NC(=O)C(c2ccccc2)(c2ccccc2)N1 | inactive | –
CCCC[C@H]1CN(CC2CCOCC2)C(=O)OC12CCN(C1(C)CCN(C(=O)c3c(C)ncnc3C)CC1)CC2 | inactive | –
CCCCC(CC)COC(=O)CCCCCCCC(=O)OCC(CC)CCCC (stereo not given) | inactive | –
COC(=O)CCC(=O)OC | inactive | –
CCCCCCCCCC[N+](C)(C)[O-] | – | 35.5 µM (active)
Nc1nc(=S)c2[nH]cnc2[nH]1 | inactive | –
CC1=C(C)S(=O)(=O)CCS1(=O)=O | – | 11.5 µM (active)
O=C(O)c1cccnc1 | inactive | –
CCOCCOCCO | inactive | –
Cc1cn([C@H]2C=C[C@@H](CO)O2)c(=O)[nH]c1=O | inactive | –
O=NO | inactive | –
COc1ccc(C(=O)Nc2nc3ccccc3c(NCc3ccccc3)c2C#N)cc1 | – | 4.78 µM (active)
